Some test systems named below: NCI-H23 lung; NCI-H226 lung; NCI-H322M lung; HOP-62 NSCLC; NCI-H460 lung; HOP-92 NSCLC; A549/ATCC NSCLC; 786-0 renal; COLO 205 colon; DU-145 prostate; K-562 leukemia; MALME-3M melanoma; MDA-MB-231 breast; RXF 393 renal; SF-268 CNS; SF-295 CNS; SF-539 CNS; UACC-257 melanoma; M14 melanoma.
What all share (assay): NCI-60 one-dose screen, 48 h (100 = growth as untreated, 0 = no growth, -100 = all killed)
Conditions in all cases: 10 µM unless noted

The structures appear in SMILES notation. This is part of a sample that, as a whole, favours compounds with a hit. Of some 83,000 tested, about 20% had one in any assay.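 In brief: 96-well plates, 48 h treatment, single concentration, percent growth endpoint.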 A number with no mark means an inactive call. The source made the active and inactive calls. Rule for the calls: active = growth percent below 10; inactive = the rest.

On to `NS(=O)(=O)c1ccc(-n2ncc3c(NC4CCCCC4)ncnc32)cc1`, for which the growth with NCI-H23 lung is 103%; in the assay on NCI-H226 lung it was 91.5%; with NCI-H322M lung, 107%; in the assay with HOP-62 NSCLC it was 101%; in the assay with NCI-H460 lung, 110%; with HOP-92 NSCLC it was 47.4%. The growth is 83% in the assay on A549/ATCC NSCLC; 81% in the assay with 786-0 renal; 95% in the assay on COLO 205 colon; 100% in the assay on DU-145 prostate; 54.4% in the assay with K-562 leukemia; 108% in the assay with MALME-3M melanoma. The growth in the assay with MDA-MB-231 breast was 85.9%; with RXF 393 renal, 13.4%; in the assay with SF-268 CNS it was 116%; in the assay on SF-295 CNS it was 48.9%; with SF-539 CNS, 90.9%; in the assay on UACC-257 melanoma, 79.6%. Further, the growth in the assay with M14 melanoma is 98.2%.
Take `CCCCc1n(Cc2ccc3ccccc3c2)cc[n+]1Cc1ccc2ccccc2c1`: the growth in the assay with NCI-H23 lung is -23.8% (active); in the assay with NCI-H226 lung, -0.475% (active); in the assay with NCI-H322M lung, 23.3%; with HOP-62 NSCLC it was -2.71% (active); with NCI-H460 lung it was -13.1% (active); with HOP-92 NSCLC, -38.2% (active). Further, the growth in the assay on A549/ATCC NSCLC was 29.8%; with 786-0 renal, -18.4% (active); with COLO 205 colon, -77.1% (active); in the assay on DU-145 prostate, 13.6%; in the assay on K-562 leukemia, -17.9% (active); in the assay on MALME-3M melanoma, -52.8% (active). For the same compound, the growth in the assay with MDA-MB-231 breast was -92.9% (active); with RXF 393 renal, -42.7% (active); in the assay on SF-268 CNS, -12.6% (active); with SF-295 CNS, -14.1% (active); with SF-539 CNS it was -4.06% (active); with UACC-257 melanoma it was -33.8% (active). Further, the growth with M14 melanoma is -75.2% (active).
For `COC(=O)[C@H](CCCCNC(=O)OCc1ccccc1)NC(=O)[C@@H](NC(=O)Nc1cc(C(F)(F)F)cc(C(F)(F)F)c1)C(C)C`, the growth is -45.6% [100 µM] (active) with NCI-H23 lung; 39% [100 µM] in the assay on NCI-H226 lung; 19.9% [100 µM] in the assay on NCI-H322M lung; -84.2% [100 µM] (active) in the assay with HOP-62 NSCLC; -23.1% [100 µM] (active) in the assay on NCI-H460 lung; -69.5% [100 µM] (active) with HOP-92 NSCLC. The growth in the assay with A549/ATCC NSCLC was 45.1% [100 µM]; in the assay on 786-0 renal, -91.7% [100 µM] (active); in the assay on COLO 205 colon it was -12.8% [100 µM] (active); with DU-145 prostate, -82.2% [100 µM] (active); in the assay on K-562 leukemia, -18.9% [100 µM] (active); in the assay with MALME-3M melanoma, -61.4% [100 µM] (active). In addition, the growth was -87.8% [100 µM] (active) in the assay with MDA-MB-231 breast; -90.8% [100 µM] (active) in the assay with RXF 393 renal; -85% [100 µM] (active) in the assay on SF-268 CNS; -65.5% [100 µM] (active) in the assay on SF-295 CNS; -78.5% [100 µM] (active) with UACC-257 melanoma; -75.6% [100 µM] (active) in the assay with M14 melanoma.
For the compound `Cc1ccc(-c2c3c(N)nc(-c4ccncc4)nc3nc3c2c(C)nn3-c2ccccc2)cc1`, the growth is 56.4% with NCI-H23 lung; 44.9% in the assay with NCI-H226 lung; 70.3% in the assay with NCI-H322M lung; 15.5% with HOP-62 NSCLC; 28.5% in the assay on NCI-H460 lung; -7.02% (active) in the assay with HOP-92 NSCLC. For the same compound, the growth in the assay with A549/ATCC NSCLC was 17.8%; in the assay with 786-0 renal, 80.8%; in the assay on COLO 205 colon, 18.1%; with DU-145 prostate, 32.6%; in the assay on K-562 leukemia it was 28.9%; in the assay on MALME-3M melanoma, -2.14% (active). Moreover, the growth was 21.4% in the assay with MDA-MB-231 breast; 45.6% in the assay on RXF 393 renal; 37.8% with SF-268 CNS; 95% with SF-295 CNS; 11.3% in the assay on SF-539 CNS; 44.3% in the assay on M14 melanoma.
Consider `O=C1/C(=C/c2ccc(F)cc2)Cc2ccccc21`, for which the growth with NCI-H23 lung was 99.7%; in the assay with NCI-H226 lung, 94.2%; in the assay on NCI-H322M lung, 95.2%; in the assay with HOP-62 NSCLC it was 96.2%; with NCI-H460 lung, 103%; in the assay on HOP-92 NSCLC, 80.4%. Also, the growth in the assay with A549/ATCC NSCLC was 91.7%; in the assay with 786-0 renal, 96%; in the assay on COLO 205 colon, 115%; with DU-145 prostate, 104%; with K-562 leukemia it was 110%; in the assay with MALME-3M melanoma, 107%. Also, the growth with MDA-MB-231 breast was 107%; with RXF 393 renal it was 99.6%; in the assay on SF-268 CNS it was 110%; in the assay with SF-295 CNS it was 90.8%; in the assay on SF-539 CNS it was 107%; in the assay with M14 melanoma, 103%.
As to `c1cc[n+](Cc2ccnc3ccccc23)cc1`, the growth with NCI-H23 lung was 123%; in the assay with NCI-H226 lung, 93.9%; in the assay with NCI-H322M lung it was 111%; in the assay with HOP-62 NSCLC, 94.1%; in the assay on NCI-H460 lung, 106%; in the assay with HOP-92 NSCLC it was 47.9%. The growth in the assay with A549/ATCC NSCLC was 107%; in the assay with 786-0 renal it was 107%; in the assay on COLO 205 colon it was 104%; in the assay on DU-145 prostate it was 117%; in the assay with K-562 leukemia it was 71.3%; with MALME-3M melanoma, 114%. Further, the growth with MDA-MB-231 breast is 98.9%; in the assay on RXF 393 renal it was 90.3%; with SF-268 CNS, 106%; with SF-295 CNS, 95.9%; in the assay on SF-539 CNS, 89.3%; with M14 melanoma, 101%.
Regarding `CSc1nc(-c2ccc(O)cc2O)c2c(=O)[nH]c(Nc3ccc(S(=O)(=O)Nc4nc(C)cc(C)n4)cc3)nc2n1`, the growth in the assay with NCI-H23 lung was 105%; in the assay on NCI-H226 lung, 105%; in the assay on NCI-H322M lung it was 108%; in the assay with HOP-62 NSCLC, 89.6%; in the assay on NCI-H460 lung it was 111%; with HOP-92 NSCLC it was 24.6%. Further, the growth in the assay with A549/ATCC NSCLC is 112%; in the assay with 786-0 renal it was 100%; in the assay with COLO 205 colon, 112%; in the assay with DU-145 prostate, 95.1%; in the assay on K-562 leukemia, 99.4%; with MALME-3M melanoma, 79.8%. The growth with MDA-MB-231 breast is 100%; in the assay on RXF 393 renal it was 115%; in the assay on SF-268 CNS, 101%; with SF-539 CNS, 108%; with UACC-257 melanoma, 124%.
On to `CCCCCc1c(C)[nH]c(/C=C2\N=C(c3ccc[nH]3)C=C2Oc2ccccc2)c1C`, for which the growth with NCI-H23 lung is -80.2% [100 µM] (active); in the assay with NCI-H226 lung, -38.2% [100 µM] (active); with NCI-H322M lung, -49.8% [100 µM] (active); in the assay with HOP-62 NSCLC, -46.4% [100 µM] (active); with NCI-H460 lung it was -38.6% [100 µM] (active); in the assay on HOP-92 NSCLC, -41.3% [100 µM] (active). In addition, the growth in the assay on A549/ATCC NSCLC is -81.6% [100 µM] (active); in the assay on 786-0 renal, -76.3% [100 µM] (active); in the assay with COLO 205 colon it was -53.9% [100 µM] (active); in the assay with DU-145 prostate, -68.1% [100 µM] (active); in the assay on K-562 leukemia it was -43.8% [100 µM] (active); in the assay with MALME-3M melanoma it was -44.7% [100 µM] (active). Moreover, the growth was -94.1% [100 µM] (active) with MDA-MB-231 breast; -57.2% [100 µM] (active) with RXF 393 renal; -60.8% [100 µM] (active) with SF-268 CNS; -57.7% [100 µM] (active) in the assay with SF-295 CNS; -66.9% [100 µM] (active) in the assay on UACC-257 melanoma; -96.7% [100 µM] (active) in the assay on M14 melanoma.

Source of the values: PubChem BioAssay (NCI).
